Screening data deposited in PubChem BioAssay by NMMLSC.
Shown are actives, neighbours in structure and some others; about 0.93% of the full set was active somewhere.
LAP4-GFP MLPCN = alters LAP4-GFP fluorescence in TOR pathway yeast screen; S. cerevisiae LAP4-GFP multiplex, flow cytometry GFP, 3 h; median GFP as percent of DMSO wells; 0.34% of 320,000 active; GFP response vs DMSO, % at 10 µM;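 active means GFP response vs DMSO above a set limit, about the screen mean plus 3 SD, cut at about 150% in these data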
AGP1 TOR yeast = alters AGP1-GFP fluorescence in TOR pathway yeast screen; S. cerevisiae AGP1-GFP multiplex flow cytometry, 3 h; GFP as percent of DMSO wells; GFP response vs DMSO, % at 10 µM; 0.02% of 320,000 active; AID 2066;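 active means GFP response relative to DMSO above a set limit, near screen average plus 3 SD, cut at about 150% in these data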;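 further: median GFP channel fluorescence of the gated AGP1 strain per well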
MEP2 TOR yeast = modulators of TOR pathway MEP2-GFP in S. cerevisiae; S. cerevisiae MEP2-GFP strain, flow cytometry GFP, 3 h; 100% = DMSO control level; 0.51% of 330,000 active; GFP response vs DMSO, % at 10 µM;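 active means GFP response versus DMSO above a set limit, roughly screen mean plus 3 SD, cut at about 180% in these data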;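 further: median GFP fluorescence of the barcode-gated MEP2-GFP cells per well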
CIT2-GFP yeast = modulators of TOR pathway CIT2-GFP in S. cerevisiae. GFP response vs DMSO, % at 10 µM. 0.065% of 320,000 active. S. cerevisiae CIT2-GFP strain, flow cytometry, 3 h; 100 means same as DMSO wells. AID 2029;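 active means GFP response relative to DMSO above a set limit, near the screen mean plus 3 SD, cut at about 150% in these data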;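 further: ratio of well median GFP fluorescence to mean of DMSO wells on the plate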
RPL19A-GFP yeast = alters RPL19A-GFP fluorescence in TOR pathway yeast screen | S. cerevisiae RPL19A-GFP strain, flow cytometry, 3 h; stronger effect = lower value | percent response vs DMSO, % at 10 µM | 0.3% of 330,000 active | AID 2025;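 active means percent response vs DMSO below 50%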;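 further: median channel GFP fluorescence of the barcoded RPL19A-GFP strain; ratio of sample median GFP to plate DMSO average so 100% = DMSO; lower means less RPL19A-GFP as with rapamycin TOR inhibition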
LAP4 cherry2 = reconfirmed LAP4-GFP TOR pathway modulator in yeast. shares compounds with LAP4-GFP MLPCN. S. cerevisiae LAP4-GFP strain, flow cytometry GFP, 3 h. GFP response vs DMSO, % at 10 µM. 20% of 590 active. AID 2621;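 active means GFP signal as percent of the solvent control above about 150%, meaning raised reporter expression, limit read from the data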;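 further: ratio of well median GFP fluorescence to plate DMSO mean so 100% = DMSO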
MEP2-GFP pick2 = yeast MEP2-GFP modulation, second cherry pick. shares compounds with LAP4-GFP MLPCN. S. cerevisiae MEP2-GFP strain, flow cytometry GFP, 3 h. GFP response vs DMSO, % at 10 µM. 10% of 590 active;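 active means GFP signal above 150% of the solvent control wells, that is a rise of more than half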;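 further: median channel GFP fluorescence of all gated yeast cells per well; ratio of median GFP to plate DMSO average so 100% = DMSO level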
RPL19A-GFP pick2 = reconfirmed modulator of RPL19A-GFP TOR reporter in yeast; shares compounds with LAP4-GFP MLPCN; S. cerevisiae RPL19A-GFP strain, flow cytometry GFP, 3 h; stronger effect = lower value; 100% means same as DMSO wells; GFP response vs DMSO, % at 10 µM; 3% of 590 active; AID 2623;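 active means under 65% GFP response relative to DMSO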;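 further: median GFP channel fluorescence per well over the all cells gate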
CIT2-GFP pick2 = yeast CIT2-GFP TOR reporter modulation, second cherry pick | S. cerevisiae CIT2-GFP strain, flow cytometry GFP, 3 h; DMSO control wells read 100% | shares compounds with LAP4-GFP MLPCN | 8% of 590 active | GFP response vs DMSO, % at 10 µM;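 active means GFP response vs DMSO above about 150%, limit read from the data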;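 further: median green fluorescence per well over all gated yeast cells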
AGP1-GFP pick2 = reconfirmed modulator of AGP1-GFP TOR reporter in yeast; S. cerevisiae AGP1-GFP strain, flow cytometry GFP, 3 h; 590 tested, under 10 active; shares compounds with LAP4-GFP MLPCN; percent response vs DMSO, % at 10 µM;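 active means over 150 percent of DMSO response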;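 further: median GFP channel fluorescence over all cells without mother daughter split; sample median GFP divided by mean DMSO control so 100% equals DMSO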
s288c autofluor = yeast s288c autofluorescence artifact, counter-screen; AID 2757; fluorescence change (kMESF span) at 33 µM; S. cerevisiae s288c, 520 nm autofluorescence, flow cytometry, 3 h; stronger effect = higher value; zero means same as solvent-only cells; 610 tested, under 10 active; shares compounds with LAP4-GFP MLPCN;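 active means fluorescence span over the dose series, or activity score, above about 33, limit read from the data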
* hit, by the source's call; · = not tested or not shown; ! = a repeat was not active; [ ] = dose if it differs, or a comment.

SMILES	LAP4-GFP MLPCN	AGP1 TOR yeast	MEP2 TOR yeast	CIT2-GFP yeast	RPL19A-GFP yeast	LAP4 cherry2	MEP2-GFP pick2	RPL19A-GFP pick2	CIT2-GFP pick2	AGP1-GFP pick2	others
Cc1ccc(N/N=C/c2c(O)cc(C)oc2=O)cc1	94.3	81.2	99.8	132.0	104.8	·	·	·	·	·
Cc1ccc2c(c1)c(/C=C/c1cc[n+](C)cc1)c(C)n2C	198.2*	116.7	289.0*	205.6*	127.4	·	·	·	·	·	s288c autofluor=15.6
O=[N+]([O-])c1ccc(S(=O)(=O)c2ccccc2)nc1	177.2*	93.8	125.1	91.8	70.5	·	·	·	·	·	s288c autofluor=0.4
Cc1cc(C(=O)CSc2nnc(-c3ccccc3)n2C)c(C)n1C	91.7	101.4	90.1	90.3	95.5	·	·	·	·	·
O=C(CCS(=O)(=O)c1ccc2c(c1)NC(=O)CS2)NCCc1ccc(Cl)cc1	102.8	104.6	97.5	101.1	98.8	·	·	·	·	·
Cc1ccccc1OCC(=O)NNC(=S)NC(=O)c1ccco1	158.5*	113.7	119.9	106.5	113.2	·	·	·	·	·	s288c autofluor=0.6
CCN1/C(=C/C=C/c2sc3ccccc3[n+]2CC)Sc2ccccc21	160.1*	92.8	103.4	72.4	87.4	200.4*	117.0	76.0	126.5	105.5	s288c autofluor=0.6
CC(=O)c1cc2c(cc1NC(=O)CSc1nc3ccccc3[nH]1)OCO2	97.0	103.8	103.7	97.8	102.5	·	·	·	·	·
C=CCNC(=S)NNC(=O)c1ccccc1OCC	101.5	103.1	109.8	107.3	116.7	·	·	·	·	·
O=C1C=CC(=O)N1c1ccc(Sc2ccc([N+](=O)[O-])cc2)cc1	162.0*	69.1	101.9	84.9	84.7	·	·	·	·	·	s288c autofluor=2.96
Cc1ccc(C(=O)NNC(=S)NC(=O)c2ccco2)cc1	236.7*	106.8	119.7	78.4	92.4	·	·	·	·	·	s288c autofluor=1.9
CCC(=O)NC(c1ccc(C)cc1)c1cc(Cl)c2cccnc2c1O (configuration not stated)	90.5	88.5	94.1	89.3	93.0	·	·	·	·	·
N#Cc1ccc(N=c2ssnc2Cl)cc1	157.8*!	87.0	92.0	101.6	93.6	125.0	114.8	96.2	123.3	96.2	s288c autofluor=1.41
O=C(/C=C/c1ccccn1)c1ccc(Br)cc1O	154.8*	87.7	84.0	81.4	87.3	165.3*	118.8	90.8	96.0	94.5	s288c autofluor=1.5
C[C@@]12C(=O)Nc3cc(Cl)ccc3C(=O)N1[C@H]1c3ccccc3OC[C@@H]1[C@@H]2c1ccccc1	121.1	87.5	90.5	96.7	101.6	·	·	·	·	·
CC(C)C(=O)Nc1cccc(C(=O)Nc2cc([N+](=O)[O-])ccc2Cl)c1	102.1	95.9	106.1	96.1	102.3	·	·	·	·	·
CCCCn1c(N)c(NCC(C)C)c(=O)[nH]c1=O	97.6	102.7	101.8	101.2	103.5	·	·	·	·	·
Oc1c(CN2CCN(c3ccccc3)CC2)cc(Br)c2cccnc12	224.4*	91.5	115.6	101.3	100.4	·	·	·	·	·	s288c autofluor=2.52
O=c1c2cc(Cl)ccc2nc(-c2ccccc2Cl)n1O	113.0	75.8	94.9	75.2	59.9	105.2	97.8	100.4	87.6	104.4
